Assay results as given in PubChem BioAssay AID540259 (Broad Institute, 2011).
Measured potencies and affinities stand elsewhere. Active and inactive are the calls of the source.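 The calls were made as follows: active = cell killing, meaning signal decrease, with fitted half-maximal dose at or below ten times the top valid tested dose; inconclusive = poor fit, or flat curve with 30 to 70% signal loss; inactive = the rest.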

test: ATP-based viability loss in HeLa cells – cell-based, CellTiter-Glo luminescence, cherry-pick samples, cytotoxicity control for MITF activator project, dose response (AID 540259); details: 24 h; series mostly up to 35 µM

| SMILES | outcome |
| --- | --- |
| Cc1ccn2cc(-c3cccc(NS(C)(=O)=O)c3)nc2c1 | inactive |
| CSc1cccc(NC(=O)c2cnn3ccccc23)c1 | inactive |
| Cc1nc(SCc2ccccc2)nc2c1CCC2 | inactive |
| O=C(N/N=C/c1ccccc1C(F)(F)F)c1ccc(O)cc1 | inactive |
| CC(=O)N(c1ccccc1)c1nnc(-c2cnc(C)cn2)s1 | inactive |
| CCC(C)NC(=O)c1cc(-c2ccc(OC)cc2)on1 (configuration not stated) | inactive |
| c1ccc2c(c1)NC1(CCCC1)n1c-2nc2ccccc21 | inactive |
| Cc1cc(C(=O)Cn2nc(C(=O)O)c3ccccc3c2=O)c(C)n1CC(F)(F)F | inactive |
| O=C(Nc1ccccc1)Nc1ccc2nnsc2c1 | inactive |
| COc1ccc(/C(C)=N/Nc2nncc3ccccc23)cc1 | inactive |
| CCc1nc2oc3ccccc3c(=O)c2cc1C(=O)OC | inactive |
| CCC(=O)Nc1sc(C(=O)Nc2ccccc2F)c(C)c1C(=O)OC | inactive |
| O=C1c2ccccc2C(=O)N1CCc1c[nH]c2ccccc12 | inactive |
| Cc1ccc(CNc2nc(C)cs2)cc1 | inactive |
| COc1ccc(-c2cn3nc(C)c(C)nc3n2)cc1OC | inactive |
| Clc1ccc(-c2nc(C3CCCCC3)no2)cc1 | inactive |
| CCCc1nc2ccc(NC(C)=O)cc2c(=O)n1Cc1ccc(Cl)cc1 | inactive |
| COc1ccc(-c2csc(N(C)C(=O)c3cccs3)n2)cc1 | inactive |
| CCCn1nnc(NC(=O)c2ccc(-c3ccccc3)cc2)n1 | inactive |
| CCCCNC(=O)c1cc2ccccc2s1 | inactive |
| Nc1ccc(-c2nc3ncccc3o2)c(O)c1 | inactive |
| Cc1nc2cc3nc(C)sc3cc2s1 | inactive |
